Screens as filed in PubChem BioAssay.
FUS yeast rescue – FUS proteinopathy suppression in yeast; S. cerevisiae FUS-expressing, growth rescue, OD600, 24 h; Potency, µM (titrated, usually from 76.6 µM), usual class: activators; actives 0.24% (n = 390,000);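 note: plate controls were DMSO vehicle for no effect and reference control for full effect; nearly all actives have a fitted effect of over 55% in size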
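Steps: raffinose overnight preculture; dilution to OD 0.005 in 2% galactose minimal medium; compound addition (concentration series); 24hr at 30C, 99% humidity; absorbance read at 600 nm.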
TDP43 rescue – rescues yeast growth from TDP-43 toxicity; Potency, µM (doses to about 46.1 µM), inactives show at the top dose growth rescue (activation), usual class: activators; TDP-43 expressing yeast growth rescue, BacTiter-Glo, 24 h; actives 1.8% (n = 410,000); note: % of control where 0% means no effect; nearly all actives have a fitted effect of over 50% in size
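Readout is BacTiter-Glo luminescence of cell growth, so inhibitors register as activators. TDP-43-expressing yeast at OD600=0.02 in galactose medium, after raffinose pregrowth to mid-log, were incubated with compound for 24 hr at 30 deg C.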
Abeta yeast res – compounds reversing amyloid beta toxicity in yeast; yeast expressing A-beta42, growth rescue, OD600, 48 h; response scale: 0% DMSO, 100% iron-clioquinol control; Potency, µM (series often up to 46.1 µM), hits mostly activators; actives 0.063% (n = 410,000); AID 1347071; note: nearly all actives have a fitted effect of over 55% in size
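Growth rescue measured by 600 nm absorbance after 48 h yeast culture at 30 C with compound. Values normalized between DMSO and an equimolar ferric chloride plus clioquinol control.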
aSyn yeast inh – inhibitors of alpha-synuclein toxicity in yeast; Yeast expressing alpha-synuclein, growth rescue, BacTiter-Glo, 24 h; Potency, µM (doses to about 46.1 µM), for inactives: top-dose growth rescue (activation), actives largely listed as activators; actives 0.14% (n = 370,000); AID 652106; note: % of control where 0% means no effect; nearly all actives have a fitted effect of over 65% in size
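Rescue of yeast growth: cells expressing toxic alpha-synuclein, induced in galactose at OD600 0.02, incubated with compound 24 h at 30 C. ATP luminescence quantified growth; inhibitors of toxicity appear as activators.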
The depositor's hits bear a star; i = inactive; ? = inconclusive; / = not tested or not shown; [ ] = remark or other dose. Rows were chosen to be rich in hits. Some 2.1% of all compounds tested hit in one or more screens of this group. Calls come from the whole dose curve; as a rule, active = well fitted curve in the direction sought with a large enough effect; inconclusive = small, poorly fitted or top-dose-only effect, or another doubt; inactive = no such curve, though single readings can be large; an effect the other way counts as inactive or inconclusive. Potency is the fitted concentration of half-maximal effect.

SMILES | FUS yeast rescue | TDP43 rescue | Abeta yeast res | aSyn yeast inh
CCc1c(C)nc2nncn2c1NCc1ccc(OC)cc1 | i | 27.2% | i | /
O=C(NC(=S)N1CCN(c2ccc([N+](=O)[O-])cc2Cl)CC1)c1ccco1 | / | -2.0% | i | -4.5%
COC(=O)[C@]12C[C@H](CC(=O)N3CCN(C(=O)C4CC4)CC3)C(=O)N(Cc3ccco3)C1=C[C@H](C(C)(C)C)O[C@@H]2C | i | / | / | /
COc1cccc(N=C2SC(C(=O)Nc3ccc(F)cc3)CC(=O)N2C)c1 (configuration not stated) | i | 26.3% | i | 20.5%
COC(=O)C(=Cc1ccccc1[N+](=O)[O-])C(=O)OC | i | 15.8µM* | i | 0.1%
CCC1CCCCN1C(=S)NC(=O)c1cc(Br)ccc1Cl (configuration not stated) | i | 28.2µM* | 11.2µM* | ?
O=c1c2ccccc2oc2ccc(C#CC3(O)CCCCC3)cc12 | ? | 20µM* | i | -11.8%
CC1CCN(S(=O)(=O)c2ccc3c(c2)c(=O)c(C(=O)NC(C)c2ccccc2)cn3C)CC1 (configuration not stated) | ? | 12.8% | i | /
O=C(c1sc2cc(F)ccc2c1Cl)N1CCN(c2ccccc2)CC1 | i | 17.8µM* | i | 0.3%
Cn1nccc1C(=O)N1CCN(c2cccc(Cl)c2)CC1 | i | 22.4% | i | 4.6%
CCN1C(=O)[C@H]2[C@@H](c3ccc(-c4ccc5c(c4)OCO5)cc3)N[C@@](Cc3ccccc3)(C(=O)OC)[C@H]2C1=O | i | -2.0% | i | -1.9%
CCOC(=O)C1CCN(C(c2cc3ccc(C)c(C)c3[nH]c2=O)c2nnnn2C2CCCCC2)CC1 (configuration not stated) | 35.5µM* | 0.0% | i | 12.8%
CCOC(=O)C1=C(Cc2ccc(OC)cc2)C(=O)c2ccccc2C1=O | i | 12.6µM* | i | 20.1%
CS(=O)(=O)N(Cc1ccccc1)c1ccc(C(=O)Nc2cccc(Cl)c2)cc1 | i | 19.5% | i | /
CC(=O)OCC(=O)Nc1ccc(N=Nc2ccccc2)cc1 | i | 11.2µM* | i | -15.4%
C/C(=N\NC(=S)NC(C)C)c1ccccc1 | i | 22.8% | 11.2µM* | -9.2%
COc1ccccc1N=c1sc2ccccc2n1C | i | -10.5% | i | -6.1%
CCOC(=O)c1cnc2ccc(C)cc2c1Nc1ccc(N(CC)CC)cc1 | i | -16.1% | i | /
CC(=C1SC(=S)NC1=O)c1ccccc1 | / | 12.6µM* | i | -11.8%
COc1ccc(N2CCN(c3nc4ccccc4nc3NS(=O)(=O)c3ccccc3)CC2)cc1 | i | 20µM* | i | -16.8%
Cc1ccc(-c2cc(C(=O)N3CCN(c4ccccc4O)CC3)c3ccccc3n2)cc1 | i | 21.0% | i | -4.5%
Cc1cccc(-c2cc3nc(-c4ccccc4)cc(N4CCC5(CC4)OCCO5)n3n2)c1 | i | 35.5µM* | i[9.22 µM] | 2.8%
N#CC(C#N)=C1C(=O)N(CCN2CCCCC2)c2ccccc21 | 22.4µM* | -22.2% | i | 13.4%
COc1ccc(OCCn2cc(C=O)c3ccccc32)cc1 | i | 10µM* | i | -8.4%
O=C(NCc1cccs1)C1CCN(C(=O)N2CCOc3ccccc32)CC1 | i | 14.8% | i | /
SMILES | FUS yeast rescue | TDP43 rescue | Abeta yeast res | aSyn yeast inh
CC(C)CN1C(=O)C[C@]2(C(=O)N(C)c3ccc(NC(=O)C(F)(F)F)cc32)C1c1ccccc1 (some centres not stated) | i | / | / | /
Cc1cc(OCc2cc(C(=O)NC(C)c3cnn(C)c3)no2)cc(C)c1Cl (configuration not stated) | i | 31.6µM* | i | ?
CCCCc1ccc(NC(=O)COC(=O)c2ccccc2OCC(=O)Nc2ccc(Br)cc2)cc1 | / | / | / | -0.1%
COc1ccc(Cl)cc1S(=O)(=O)Nc1noc2ccccc12 | i | 10µM* | i | -12.5%
CCOCCCn1c(SCC(=O)Nc2ccccc2OC)nc2c(oc3ccccc32)c1=O | ? | 22.4µM* | i | /
Cc1c(C2(c3cc(C(C)C)c(O)c(Br)c3C)OS(=O)(=O)c3ccccc32)cc(C(C)C)c(O)c1Br | / | / | / | -13.9%
N#C/C(=C\c1c(Oc2ccc(F)cc2)nc2ccccn2c1=O)c1nc2ccccc2s1 | i | 20.4% | i | /
O=C(N/N=C/c1ccccn1)c1[nH]c2ccc([N+](=O)[O-])cc2c1-c1ccccc1 | 31.6µM* | 27.3% | i | ?
Cc1nc(CS(=O)(=O)c2ccccc2)cc(Sc2ccc(Cl)cc2Cl)n1 | i | 12.6µM* | i | 8.8%
COc1cccc(NC(=O)c2nc(SC)ncc2Cl)c1 | i | 1.6% | i | -14.6%
COc1ccc(-c2csc(C(O)c3ccc(F)cc3)n2)cc1 (configuration not stated) | i | 22.4µM* | i | ?
COc1cc2cc(CCCOC(=O)c3ccc(F)cc3)oc(=O)c2cc1OC | i | 20µM* | i | -4.9%
Cn1cnc([N+](=O)[O-])c1NC(C)(C)C | i | 1.7% | i | -3.5%
COc1ccc(C=C(C(C)=O)C(=O)c2ccccc2)cc1 | i | 20µM* | i | ?
CC1CCN(C(=O)c2cc3c(=O)n(C)c4ccccc4c3s2)CC1 | i | 0.0% | i | /
COc1cc(OC)cc(C(=O)NC(=S)NNC(=O)c2cnccn2)c1 | i | ? | i | 3.55µM*
c1ccc(-c2cnc(-c3ccccn3)nn2)cc1 | i | 22.4µM* | i | 24.6%
CS(=O)(=O)c1ncc(N(Cc2ccco2)Cc2cccs2)c(C(=O)Nc2ccccc2F)n1 | i | 5.8% | i | /
O=C(c1cc(-c2ccccc2Cl)nc2ccccc12)N1CCC1 | i | ? | i | -10.3%
CCOc1cc(-c2nc(C)c(C(C)=O)n2O)ccc1OCC(=O)Nc1ccc(F)cc1 | i | 14.1µM* | i | -4.4%
COc1cc(Nc2nc(SCc3ccc(Cl)cc3)nc3ccccc23)cc(OC)c1 | i | ? | i | /
Cc1ccc(S(=O)(=O)N2CCN(c3nc(-c4ccc(C)s4)nc4ccccc34)CC2)cc1 | / | / | / | -0.9%
c1ccc(OC2CCN(c3ncnc4sccc34)CC2)cc1 | i | / | / | /
COC(=O)c1sc(NC(=O)COc2ccccc2C)nc1C | i | 8.1% | i | -4.5%
CC1(C)CC2(CCO1)N1CC3(C)CN2CC(C)(C1)C3=O (configuration not stated) | / | 3.16µM* | i | 0.3%
